Measured values taken from PubChem BioAssay (NCI).
About 83,000 compounds went through this panel and 20% of them were active in at least one assay; those are over-represented in the sample as a whole.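 Percent growth is the endpoint: 0 to 100 indicates growth inhibition (40 means 60% inhibition), 0 means no net growth, and negative values indicate cell death.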 Activity calls are given as the source filed them. How the source made its calls: active means growth percent below 10; inactive means the rest.

How the values were obtained:
Assay in all cases: NCI-60 one-dose screen, 48 h (100 = growth as untreated, 0 = no growth, -100 = all killed)
Details in all cases: 10 µM unless noted
[1] = test system: HCT-15 colon
[2] = test system: HT29 colon
[3] = test system: SNB-75 CNS
[4] = test system: SNB-19 CNS
[5] = test system: U251 CNS
[6] = test system: PC-3 prostate
[7] = test system: SK-MEL-5 melanoma
[8] = test system: UACC-62 melanoma
[9] = test system: LOX IMVI melanoma
[10] = test system: SK-MEL-28 melanoma

Measured: growth

O=C(/C=C/c1ccc(Cl)cc1)c1ccc(Nc2ccnc3cc(Cl)ccc23)cc1
inactive: [1] 56.1% | [2] 30.6% | [3] 92.5% | [4] 99.7% | [5] 52.7% | [6] 70.9% | [7] 53.3% | [8] 92.8% | [9] 83.3% | [10] 104%

C=CN(C(=O)N1CCN(c2cc3c(cc2F)c(=O)c(C(=O)O)cn3C2CC2)CC1)c1nc(-c2ccc(C)cc2)cs1
active: [1] 9.38% | [2] 6.66% | [9] 8.56%
inactive: [3] 14.4% | [4] 18.5% | [5] 11.4% | [6] 14.7% | [7] 26.6% | [8] 29.2% | [10] 42.1%

Cc1[nH]c(C(=O)Nc2ccccc2OC2CCNC2)c(Cl)c1Cl (stereo not given)
inactive: [1] 77.7% | [2] 77.8% | [3] 65.2% | [4] 85.3% | [5] 64.4% | [6] 80.2% | [7] 85.8% | [8] 68.1% | [9] 30.7% | [10] 106%

O=C(/C=C\c1ccc(O)c(O)c1)c1ccccc1O
inactive: [1] 46% | [2] 90.8% | [3] 76.9% | [4] 81.4% | [5] 69% | [6] 76.7% | [7] 77.2% | [8] 72.6% | [9] 75.1% | [10] 94.9%

CNC(=O)c1cc(Oc2ccc3nc(NC(=O)NC(C)C)sc3c2)ccn1
inactive: [1] 55.9% | [2] 33.3% | [3] 93.9% | [4] 82.3% | [5] 51.6% | [6] 70.1% | [7] 65.3% | [8] 68.6% | [9] 68.8% | [10] 85.8%

COc1nc2ccccc2cc1/C=C1/C=C(c2ccccc2)NC1=O
inactive: [1] 30.3% | [2] 10% | [3] 28.8% | [4] 43.4% | [5] 31% | [6] 55.1% | [7] 39.4% | [8] 32.1% | [9] 38.8% | [10] 58.9%

COc1cc(C)cc(-c2c(-c3cc(N4CC(O)C4)nc(-c4cccnc4)n3)cnn2C)c1
inactive: [1] 77.4% | [2] 88.3% | [3] 82.5% | [4] 91.4% | [5] 91.3% | [6] 82.5% | [7] 69.8% | [8] 73.1% | [9] 52.9% | [10] 92.5%

CC(C)(C#N)c1cc(C(=O)Nc2cc(Nc3ncccc3-c3ncnc4nc[nH]c34)ccc2F)cc(C(F)(F)F)c1
active: [8] 3.16% | [9] -9.46%
inactive: [1] 54% | [2] 20.7% | [3] 37% | [4] 71.2% | [5] 59.7% | [6] 63.9% | [7] 24.4% | [10] 10.4%

COC(=O)[C@@H](Cc1c[nH]c2ccccc12)NC(=O)[C@H](Cc1ccccc1)NCc1ccncc1
inactive: [1] 110% | [2] 87.5% | [3] 93% | [4] 93.3% | [5] 92.7% | [6] 78.5% | [7] 102% | [8] 95.3% | [9] 95% | [10] 122%

CCOC(=O)c1c(Nc2nc3ccccc3s2)sc2c1CCC(=O)C2
inactive: [1] 45.1% | [2] 55.4% | [3] 74.8% | [4] 45.8% | [5] 20.5% | [6] 22.2% | [7] 61.2% | [8] 43.1% | [9] 40.1% | [10] 108%

CN(C)c1ccc(Cc2cc(-c3ccccc3)nn(C/C(=N/O)c3ccccc3)c2=O)cc1
inactive: [1] 50.1% | [2] 32.9% | [3] 72.9% | [4] 64.4% | [5] 44.3% | [6] 30.9% | [7] 55.8% | [8] 39.3% | [9] 53% | [10] 72%

CC/C(=C(/c1ccc(Cl)cc1)c1ccc(OCCN2CCCC2)cc1)c1ccccc1
active: [1] 6.41% | [2] -25.4%
inactive: [3] 96.3% | [4] 60.6% | [5] 32.1% | [6] 40.4% | [7] 22.4% | [8] 79.2% | [9] 32.4% | [10] 76.9%

O=C(N/N=C/c1ccccc1Cl)c1ccccc1Nc1ccnc(C(F)(F)F)c1
inactive: [1] 10.4% | [4] 17.1% | [10] 25.7%
active: [2] 3.22% | [3] -14.5% | [5] 3.95% | [6] 2.99% | [7] -50.7% | [8] -32.7% | [9] 4.1%

CC1OC(C(=O)N2CCN(CCO)CC2)CC1COC1CCCCC1 (stereo not given)
inactive: [1] 102% [50 µM] | [2] 106% [50 µM] | [3] 88.3% [50 µM] | [4] 93.9% [50 µM] | [5] 99.4% [50 µM] | [6] 92.3% [50 µM] | [7] 95.8% [50 µM] | [8] 87.7% [50 µM] | [9] 96.4% [50 µM] | [10] 106% [50 µM]

Cc1c(N2CCCCC2)[nH]c2ccccc12
inactive: [1] 131% | [2] 104% | [3] 117% | [4] 116% | [5] 101% | [6] 70.5% | [7] 107% | [8] 110% | [9] 95.3% | [10] 133%

C=CCn1c(SCC(=O)Nc2ccc(C(=O)/C=C/c3ccc(Cl)cc3)cc2)nnc1-c1ccc(Cl)c(Cl)c1
inactive: [1] 78.8% | [2] 71.6% | [3] 73.9% | [4] 85.3% | [5] 81% | [6] 51.8% | [7] 82.3% | [8] 62.4% | [9] 72.2% | [10] 101%

Cc1c(CC(=O)Nc2ccccc2)nnn1-c1ccccc1
inactive: [1] 101% | [2] 111% | [3] 104% | [4] 102% | [5] 102% | [6] 104% | [7] 101% | [8] 97.7% | [9] 97.7% | [10] 112%

COc1cc2ncnc(Nc3ccc(S(=O)(=O)Nc4cc(C)on4)cc3)c2cc1OCCCN1CCOCC1
inactive: [1] 105% | [2] 101% | [3] 90.8% | [4] 101% | [5] 95.2% | [6] 103% | [7] 97.1% | [8] 104% | [9] 96.4% | [10] 115%

CN1/C(=C/C=C/c2n(Cc3ccc4ccccc4c3)c(Cl)c(Cl)[n+]2Cc2ccc3ccccc3c2)Oc2ccccc21
active: [1] -72.9% | [2] -79.7% | [3] -63.6% | [4] -96.3% | [5] -97.3% | [6] -78.4% | [7] -99.4% | [8] -94.4% | [9] -93.8% | [10] -89.5%

CC/C(=C(/c1ccc(Cl)cc1)c1ccc(OCCCN(C)C)cc1)c1ccc(OC)cc1
inactive: [1] 12.8% | [3] 81% | [4] 82.8% | [6] 49.3% | [7] 63.4% | [8] 104% | [9] 16.6% | [10] 76.6%
active: [2] 1.68% | [5] 6.12%

O=CN1N=C(c2cccc(Nc3ccncc3)c2)CC1c1ccc2c(c1)OCO2 (stereo not given)
inactive: [1] 95.7% | [2] 69.8% | [3] 88.4% | [4] 99.7% | [5] 94.8% | [6] 84.9% | [7] 91.8% | [8] 99.6% | [9] 95.3% | [10] 97.7%

Cc1ccccc1NC(=O)c1sc2nc3c(cc2c1N)CCCC3
inactive: [1] 25% | [3] 37.8% | [4] 30.9% | [5] 23% | [6] 29.9% | [7] 20.5% | [8] 27.6% | [9] 40.5% | [10] 75.1%
active: [2] 7.53%

O=C(CNc1ncco1)Nc1ccc(S(=O)(=O)c2ccc(NC(=O)CNc3ncco3)cc2)cc1
active: [1] -49.6% | [2] -93.2% | [5] -92.1% | [7] -60.4% | [8] -19.9% | [9] -81.8%
inactive: [3] 42.1% | [4] 19.7% | [6] 40.1% | [10] 58.1%

COc1ccc(/C=C/C(=O)c2ccc(-n3cc(CN4CCN(c5cc6c(cc5F)c(=O)c(C(=O)O)cn6C5CC5)CC4)nn3)cc2)cc1
inactive: [1] 80.6% | [2] 29.6% | [3] 58.3% | [4] 67.7% | [5] 41.4% | [6] 56.3% | [7] 69% | [8] 53.9% | [9] 27.9% | [10] 79.7%
